The values below come from PubChem BioAssay (Tox21).

SMILES strings stand for the structures. Results filed as inconclusive are left out. Activity calls are given as the source filed them. Calls follow the shape of the dose curve; as a rule, active = well fitted cell-killing curve with a large enough effect in the repeat runs; inconclusive = weak or mixed curves; inactive = flat fitted curve, though single readings scatter.
% is scaled to controls: 0 for no effect and ±100 for the full control effect.

A short description of this assay: qHTS RealTime-Glo MT Cell Viability Assay in HepG2 cells - 16 hour (AID 1224885). Also: nearly all actives have a fitted effect of over 50% in size. To be noted: RealTime-Glo luminescence; series mostly up to 76.8 µM; activity change, negative = cytotoxic: at the top concentration. The method in brief: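 Cell number in HepG2 cultures estimated from NanoLuc luminescence generated by metabolic reduction of a prosubstrate by living cells. The homogeneous, nonlytic format allowed repeated reads at 0, 8, 16, 24, 32 and 40 h of compound exposure.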
For the compound `OCCCCC(O)CO` (stereo not drawn), the “activity change, negative = cytotoxic” value was 2.11% (inactive).
With `Cc1cccc2nccnc12`, the “activity change, negative = cytotoxic” value was -0.0118% (inactive).
Next, `CN(C)C(=O)CNC(=O)Cc1ccccc1`: -0.782% [at 35.3 µM] (inactive); `CN(CCOc1ccc(NS(C)(=O)=O)cc1)CCc1ccc(NS(C)(=O)=O)cc1`: 2.03% [at 35.3 µM] (inactive); `C=CC(OCC)OCC`: 0.168% (inactive).
Next, `CCCCCCCCSCC`: -0.914% (inactive); `Cc1[nH]cnc1-c1ccc(Cl)cc1`: 1.34% [at 35.3 µM] (inactive); `c1ccc2c(c1)ccc1c3ccccc3ccc21`: 1.29% [at 35.3 µM] (inactive).
For `NS(=O)(=O)c1cc2c(cc1Cl)CN(C1CCCCC1)C2=O`, the “activity change, negative = cytotoxic” value was -3.78% [at 35.3 µM] (inactive).
Next, `Oc1cn2c(n1)Nc1ccc(Cl)c(Cl)c1C2`: 1.52% [at 15.8 µM] (inactive).
On to `CCOC(=O)c1ncn2c1CN(C)C(=O)c1cc(F)ccc1-2`, for which the “activity change, negative = cytotoxic” value is 0.413% [at 35.3 µM] (inactive).
Next, `CN1C(C)(C)CCCC1(C)C`: 1.5% [at 35.3 µM] (inactive); `CC(C)(C)c1cc(CCC(=O)NN)cc(C(C)(C)C)c1O`: -8.61% (inactive).
Next, `CCc1ccc(C=O)cc1`: 0.567% (inactive); `COP(=O)(OC)OC(c1ccc(Cl)cc1)P(=O)(OC)OC` (stereo not drawn): 2.06% [at 35.3 µM] (inactive).
In the case of `CCOCCOCCOCC`, the “activity change, negative = cytotoxic” value was 2.53% (inactive).
For the compound `CC1=C(C(=O)O)N2C(=O)[C@@H](NC(=O)[C@H](N)c3ccc(O)cc3)[C@H]2SC1`, the “activity change, negative = cytotoxic” value is 1.01% [at 35.3 µM] (inactive).
Next, `COc1ccc2c(c1OC)C(=O)O[C@@H]2[C@H]1c2c(cc3c(c2OC)OCO3)CCN1C`: -6.06% [at 35.3 µM] (inactive); `CC(C)CC(=O)O`: 4.21% (inactive); `CC(COC(C)(C)C)OCCCO` (stereo not drawn): 0.66% (inactive).
Next, `CC(=O)NCc1c(I)c(NC(C)=O)c(I)c(C(=O)O)c1I`: -6.19% [at 35.3 µM] (inactive).
Next, `O=C(OCC(COC(=O)c1cccnc1)(COC(=O)c1cccnc1)COC(=O)c1cccnc1)c1cccnc1`: 1.04% [at 35.3 µM] (inactive); `CCOC(=O)c1ccc(OC(=O)CCCCCN=C(N)N)cc1`: 0.468% [at 35.3 µM] (inactive).
